Test results as given in article PMC4336329 (PLoS ONE, 2015).
In all, about 310,000 compounds went through this assay and about 14,000 (4.5%) showed an effect of 50% or more. The effect is printed as a negative number. Many of the other results were omitted from the sample, so strong results are more common in it than they were.

Each compound was assayed against human ether-à-go-go-related gene (hERG) potassium channel (human, UniProt Q12809) (assay: primary screen, population patch clamp on CHO cells stably expressing hERG; higher = less effect of the substance).
Chain of human ether-à-go-go-related gene (hERG) potassium channel (Q12809 whole entry, looked up): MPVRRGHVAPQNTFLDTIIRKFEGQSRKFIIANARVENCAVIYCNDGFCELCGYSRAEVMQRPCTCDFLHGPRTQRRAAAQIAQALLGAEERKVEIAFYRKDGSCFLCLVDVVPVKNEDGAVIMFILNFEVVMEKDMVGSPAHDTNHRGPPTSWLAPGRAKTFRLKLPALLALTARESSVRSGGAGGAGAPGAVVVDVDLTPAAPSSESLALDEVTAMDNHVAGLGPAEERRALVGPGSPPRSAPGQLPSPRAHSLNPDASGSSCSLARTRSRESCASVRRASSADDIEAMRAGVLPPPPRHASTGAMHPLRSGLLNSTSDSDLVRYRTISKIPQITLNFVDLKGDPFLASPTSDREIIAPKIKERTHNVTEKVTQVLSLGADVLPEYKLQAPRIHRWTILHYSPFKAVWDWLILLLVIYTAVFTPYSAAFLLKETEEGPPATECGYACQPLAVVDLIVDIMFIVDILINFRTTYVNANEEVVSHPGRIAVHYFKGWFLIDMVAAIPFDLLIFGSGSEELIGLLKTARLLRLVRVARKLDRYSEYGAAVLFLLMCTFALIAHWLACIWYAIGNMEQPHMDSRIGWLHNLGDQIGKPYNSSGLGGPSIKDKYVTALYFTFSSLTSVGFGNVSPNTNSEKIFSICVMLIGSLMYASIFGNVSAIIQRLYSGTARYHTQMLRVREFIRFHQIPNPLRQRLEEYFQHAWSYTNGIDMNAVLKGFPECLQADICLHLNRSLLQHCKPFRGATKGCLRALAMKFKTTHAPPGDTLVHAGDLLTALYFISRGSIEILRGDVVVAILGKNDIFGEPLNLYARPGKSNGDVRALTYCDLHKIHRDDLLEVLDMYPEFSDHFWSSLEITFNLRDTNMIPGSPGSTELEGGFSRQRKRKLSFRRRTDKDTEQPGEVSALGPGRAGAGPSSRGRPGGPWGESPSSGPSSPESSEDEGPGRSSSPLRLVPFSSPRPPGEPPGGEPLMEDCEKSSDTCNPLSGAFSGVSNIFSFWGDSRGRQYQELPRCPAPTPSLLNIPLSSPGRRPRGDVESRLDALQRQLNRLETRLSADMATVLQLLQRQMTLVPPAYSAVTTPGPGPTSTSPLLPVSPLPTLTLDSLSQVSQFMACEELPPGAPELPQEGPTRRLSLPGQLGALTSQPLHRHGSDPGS
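Also: peak tail current of the secondary pulse compared with the same well before compound.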

Structure (SMILES) | hERG current change (%, negative = inhibition) at 10uM [%]
CCOC(=O)NC(N(O)c1cccc(Cl)c1)C(Cl)(Cl)Cl (stereo not shown) | -74.2
COCCNC(=O)c1nn2cccnc2c1Cl | -11.3
CCOC(=O)c1cnc(SCC(=O)NCc2ccco2)nc1N | -14.5
Cc1ccc(C(=O)N2CCC(C(=O)c3ccc(Cl)cc3)CC2)cc1 | -68.4
Cc1cccc2cc(CN(CC3CCCO3)C(=O)c3cccnc3)c3nnnn3c12 (stereo not shown) | -5.82
CCOC(=O)N1CCN(c2c(N3CCc4ccccc4C3)c(=O)c2=O)CC1 | -34.8
Nc1n[nH]c(N)c1N=Nc1ccccc1 | 16.7
CCOC(=O)C1CCCN(C(=O)CS(=O)(=O)Cc2ccccc2)C1 (stereo not shown) | 15.3
O=C(NCc1ccco1)/C(=C/c1cccc([N+](=O)[O-])c1)NC(=O)c1ccco1 | -56.8
O=C(/C=C/c1ccccc1[N+](=O)[O-])OCC(=O)N1CCCC1 | 12
CN(C)S(=O)(=O)N1CCC(c2ccc(F)cc2)C(COc2ccc3c(c2)OCO3)C1 (stereo not shown) | 10.2
Cc1ccc(CSc2nnc(C)c(=O)[nH]2)cc1 | 10.9
O=C1CCN(S(=O)(=O)c2cc(C(F)(F)F)ccc2Cl)CC1 | -1.34
O=C(O)CCC(=O)Nc1ccccc1C(=O)Nc1ccccc1 | 15.6
COc1ccc(C(=O)CCc2ccccc2)cc1 | 9.03
O=C(COc1ccccc1)N(Cc1cccs1)C1CCS(=O)(=O)C1 (stereo not shown) | -17.4
CCN(CC)CCN(Cc1cc2cc(C)ccc2[nH]c1=O)C(=O)Nc1ccccc1OC | -62.2
COC(C)(C)[C@H](O)COc1c2ccoc2cc2oc(=O)ccc12 | 11.2
Cc1cc(NCCCN2CCOCC2)n2c(nc3ccccc32)c1C#N | -23.3
Cn1c(SCC(=O)NC2CCCC2)nnc1-c1ccncc1 | 33.9
COc1cc(Cl)ccc1NC(=O)COc1ccccc1C(=O)N1CCN(c2ccc(O)cc2)CC1 | -53.9
COc1cccc2c(N/N=C/c3ccccc3)cc(C)nc12 | -9.04

Structure (SMILES) | hERG current change (%, negative = inhibition) at 10uM [%]
O=C(CN1CCCCCCC1)N/N=C/c1ccc([N+](=O)[O-])o1 | -52.1
Cc1cc2oc(=O)cc(CN3CCN(C/C=C/c4ccccc4)CC3)c2cc1O | -80.9
CCOc1ccc(CN2CCN(Cc3cccn3-c3cccnc3)CC2CCO)cc1 (stereo not shown) | -84.1
Cc1cccc(N/N=C/c2ccc(C)s2)c1 | 19.7
CN(Cc1ccc(OC(F)F)cc1)C(=O)c1ccccc1Sc1ccccc1C#N | -60.5
CCc1nnc(NC(=O)c2c(-c3ccccc3)noc2C)s1 | 10.2
O=C(Nc1cccnc1)c1ccc(Cl)c(S(=O)(=O)N2CCCCCC2)c1 | -31.6
C=C(C)CNC(=S)NN=C1c2ccccc2-c2ccccc21 | 6.79
CCN(CC(=O)Nc1c(F)cccc1F)C(=O)C1CCC1 | -13.8
O=C(c1cccs1)N(Cc1cc2ccccc2[nH]c1=O)c1ccccc1 | -11.8
Cc1noc(C)c1S(=O)(=O)N1CCC(C(=O)NC2CCN(Cc3ccccc3)CC2)CC1 | -25
Cc1ccc(NC(=O)CSCC(=O)Nc2ccccc2N2CCCC2)cc1 | -13.6
O=C(O)c1cccc(Nc2c3ccccc3nc3ccccc23)c1 | 19.7
O=C1c2ccccc2C(=O)N1CCCCSc1nnc2ccccn12 | -22.7
CC(=O)N1CCN(c2ccc(NC(=O)c3ccc(Br)o3)cc2Cl)CC1 | -55.3
O=C(Nc1ccc2c(c1)CCC2)c1ccccc1Br | -12.9
COc1ccc(CN2CCN(Cc3cccc(OC)c3)C(CCO)C2)cc1 (stereo not shown) | -45.8
FC(F)Sc1ccc(-n2cc(-c3ccccc3)[n+]3c2CCC3)cc1.[Br-] | -77.9
Cc1ccc2nc(=O)c(NNc3ccccc3)cnc2c1 | 15.6
Cc1oc(-c2cccc(Cl)c2)nc1CN1CCC(C(=O)NCCCN2CC(C)CC(C)C2)CC1 (stereo not shown) | -21.4
CCOC(=O)c1sc(NC(=O)c2sc(C)nc2C)nc1C | -4.49
O=C(c1ccco1)N1CCN(Cc2cn[nH]c2-c2ccc(F)cc2F)CC1 | -12.8

Structure (SMILES) | hERG current change (%, negative = inhibition) at 10uM [%]
O=C(C1CCN(c2nc(-c3ccccc3)nc3c2CCC3)CC1)N1CCC(O)CC1 | -33.4
Cc1ccc(-c2[nH]c3ccccc3c2SCCN)cc1 | -27.6
Cc1cc(=O)c2ccc3ccccc3c2[nH]1 | 7.45
CC(=O)n1cc([C@@H]2C=C(C(=O)N3CCN(Cc4ccc5c(c4)OCO5)CC3)O[C@H](OCc3ccc(CO)cc3)C2)c2ccccc21 | -17.5
CCN(CC)c1ccc(S(=O)(=O)N2CCOCC2)cc1NC(=O)CSC(=S)N1CCCC1 | -32.2
CC(O)C(=O)O.Cc1ccc(CN(CC(O)COc2cccc3[nH]cc(C)c23)C(C)(C)C)cc1 (stereo not shown) | -60.8
C/C(=N\NC(=O)c1c[nH]c2ccccc12)c1ccc2c(c1)OCO2 | 1.64
Cc1cc(N2C(=O)c3ccccc3C2=O)n(C)n1 | 9.7
CCN1CCN(Cc2ccc(NC(=O)c3cc(NC(=O)c4cc(-c5ccc(OC)cc5)n[nH]4)cc(OC)c3)cc2C(F)(F)F)CC1 | 11.9
CCCCC(=Nc1ccc(N)cc1)C1=C(O)C(C(=O)OC)C(C)(C)CC1=O (stereo not shown) | -1.62
CN(CC(O)COc1ccc2ccccc2c1)C1CCCCC1.Cl (stereo not shown) | -45.2
Cc1cccc(NC(=O)COc2coc(CN3CCN(c4ccccc4)CC3)cc2=O)c1C | -28.6
CCOc1ccc(N(CC(=O)NC2CCCCC2)C(=O)CCCC(=O)Nc2ccccn2)cc1 | -0.443
O=[N+]([O-])c1cccc(NNS(=O)(=O)c2ccccc2F)c1 | -29.4
CCC(=NCCCN1CCOCC1)c1c(O)n(-c2ccccc2C)c(=O)[nH]c1=O | 8.28
CCN1CCN(c2ccc(S(=O)(=O)N3CCCCC3)cc2NC(=O)Cc2ccc(Cl)c(Cl)c2)CC1 | -48.5
CCCc1ccc(C(C)NC(=S)NCc2ccc(F)cc2)cc1 (stereo not shown) | 18.6
O=C(NCCN1CCOCC1)c1ccccc1[N+](=O)[O-] | 1.06
Cc1ccc(C2C3=C(CCCC3=O)Nc3c2c(C)nn3-c2ccccn2)o1 (stereo not shown) | 1.07
CN(c1ccc(OCC(=O)N2CCN(C/C=C/c3ccccc3)CC2)cc1)S(=O)(=O)c1cccs1.Cl | -30.6
O=C(/C=C/c1ccc2c(c1)OCO2)Nc1nc(-c2ccc(F)cc2F)cs1 | 9.08
CCC[N+](CC#Cc1ccccc1)(CCC)CC(=O)c1ccc(Cl)cc1 | -67.4

Structure (SMILES) | hERG current change (%, negative = inhibition) at 10uM [%]
COCCCNC(=O)c1cn(Cc2c(F)cccc2Cl)nn1 | -3.65
CCOCCCNC(=O)c1cc(Nc2ccc(OC)cc2OC)nc2ccccc12 | -7.58
c1ccc(CNCC2COc3ccccc3O2)cc1 (stereo not shown) | 8.17
O=C(N/N=C/c1ccc([N+](=O)[O-])o1)C1CCCC1 | 10.6
Cc1cc(Nc2n[nH]c(N)c2C#N)ccc1F | -70.2
CCCCN(C)CCNC(=S)Nc1ccc2nc(N3CCN(CC)CC3)cc(C)c2c1 | 2.83
c1cnc(N2CCN(Cc3c[nH]c4ccccc34)CC2)nc1 | -36
O=C(CN1CCOCC1)c1ccc2cc[nH]c2c1 | 8.82
CCN(CC)C(=O)/C(=C/c1cccc([N+](=O)[O-])c1)NC(=O)c1ccco1 | -25.8
CCOC(=O)N1CCC(N2Cc3cccc(C(=O)N4CCN(c5cccc(Cl)c5)CC4)c3C2=O)CC1 | -63.7
COc1ccc(C(=O)Nc2nc(N)n(-c3ccccc3)n2)cc1 | -11.4
CC(C)CC(COCc1ccc(Cl)cc1)N1CCN(C(=O)c2cccc(C(F)(F)F)c2)CCC1=O (stereo not shown) | -38.1
O=C(Nc1ccc(-c2nc3ccccc3[nH]2)cc1)c1ccc2c(c1)OCO2 | 6.85
COc1ccc2c(c1)C=C([C@@H]1C[C@H]3CN(c4ccccc4)C(=O)[C@]34CCCN14)CO2 | -49.2
CC1CCC(C(C)C)C(OCC(O)CN2CCOCC2)C1.Cl (stereo not shown) | -0.613
COCCNC(=O)C1(C)C=CC2(CCCCC2)N1C(=O)c1ccccc1 (stereo not shown) | 5.19
Nc1cccc(NP(=O)(c2ccccc2)c2ccccc2)c1 | 11.7
CC(Oc1ccc(F)cc1)C(=O)Nc1nc(-c2ccccn2)cs1 (stereo not shown) | -76.3
CCCCc1ccc(NC(=S)N2CCN(C(=O)c3ccco3)CC2)cc1 | -75.3
CCN(CC)c1cc(C)c2cc(NC(=O)CNC(C)=O)ccc2n1 | -11.3
COCCNC(=O)CCc1nc2cccnc2n1Cc1ccc(OC)cc1 | 8.65
CCOc1ccc2c(c1)sc1nc(C(=O)OC)cc(=O)n12 | -12.9
